{"source": "PubChem BioAssay (NCATS)", "key": {"[1]": {"experiment": "qHTS profiling for inhibitors of Plasmodium falciparum proliferation (AID 504749); note: nearly all actives have a fitted effect of over 60% in size", "settings": "P. falciparum in erythrocytes, SYBR Green DNA, 72 h", "how_it_was_run": "(§1)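 Fluorescence of SYBR Green-bound parasite DNA, read at 485/535 nm, served as the growth measure. Infected erythrocytes were cultured with compound 72 h; artemisinin (0.29 uM) and DMSO wells defined the normalization range.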"}, "3D7": {"tested_on": "3D7", "experiment": "qHTS profiling for inhibitors of Plasmodium falciparum proliferation (AID 504749)", "settings": "P. falciparum in erythrocytes, SYBR Green DNA, 72 h; series mostly up to 28.7 µM", "how_it_was_run": "as §1"}, "7G8": {"tested_on": "7G8", "experiment": "qHTS profiling for inhibitors of Plasmodium falciparum proliferation (AID 504749)", "settings": "P. falciparum in erythrocytes, SYBR Green DNA, 72 h; series mostly up to 28.7 µM", "how_it_was_run": "as §1"}, "C2A": {"tested_on": "C2A", "experiment": "qHTS profiling for inhibitors of Plasmodium falciparum proliferation (AID 504749)", "settings": "P. falciparum in erythrocytes, SYBR Green DNA, 72 h; series mostly up to 28.7 µM", "how_it_was_run": "as §1"}, "CP191": {"tested_on": "CP191", "experiment": "qHTS profiling for inhibitors of Plasmodium falciparum proliferation (AID 504749)", "settings": "P. falciparum in erythrocytes, SYBR Green DNA, 72 h; series mostly up to 28.7 µM", "how_it_was_run": "as §1"}, "CP192": {"tested_on": "CP192", "experiment": "qHTS profiling for inhibitors of Plasmodium falciparum proliferation (AID 504749)", "settings": "P. falciparum in erythrocytes, SYBR Green DNA, 72 h; series mostly up to 28.7 µM", "how_it_was_run": "as §1"}, "CP201": {"tested_on": "CP201", "experiment": "qHTS profiling for inhibitors of Plasmodium falciparum proliferation (AID 504749)", "settings": "P. falciparum in erythrocytes, SYBR Green DNA, 72 h; series mostly up to 28.7 µM", "how_it_was_run": "as §1"}, "CP211": {"tested_on": "CP211", "experiment": "qHTS profiling for inhibitors of Plasmodium falciparum proliferation (AID 504749)", "settings": "P. falciparum in erythrocytes, SYBR Green DNA, 72 h; series mostly up to 28.7 µM", "how_it_was_run": "as §1"}, "CP215": {"tested_on": "CP215", "experiment": "qHTS profiling for inhibitors of Plasmodium falciparum proliferation (AID 504749)", "settings": "P. falciparum in erythrocytes, SYBR Green DNA, 72 h; series mostly up to 28.7 µM", "how_it_was_run": "as §1"}, "AA1029": {"tested_on": "AA1029", "experiment": "qHTS profiling for inhibitors of Plasmodium falciparum proliferation (AID 504749)", "settings": "P. falciparum in erythrocytes, SYBR Green DNA, 72 h; series mostly up to 28.7 µM", "how_it_was_run": "as §1"}, "AS120": {"tested_on": "AS120", "experiment": "qHTS profiling for inhibitors of Plasmodium falciparum proliferation (AID 504749)", "settings": "P. falciparum in erythrocytes, SYBR Green DNA, 72 h; series mostly up to 28.7 µM", "how_it_was_run": "as §1"}, "ATS189": {"tested_on": "ATS189", "experiment": "qHTS profiling for inhibitors of Plasmodium falciparum proliferation (AID 504749)", "settings": "P. falciparum in erythrocytes, SYBR Green DNA, 72 h; series mostly up to 28.7 µM", "how_it_was_run": "as §1"}, "ATS95": {"tested_on": "ATS95", "experiment": "qHTS profiling for inhibitors of Plasmodium falciparum proliferation (AID 504749)", "settings": "P. falciparum in erythrocytes, SYBR Green DNA, 72 h; series mostly up to 28.7 µM", "how_it_was_run": "as §1"}, "CP185": {"tested_on": "CP185", "experiment": "qHTS profiling for inhibitors of Plasmodium falciparum proliferation (AID 504749)", "settings": "P. falciparum in erythrocytes, SYBR Green DNA, 72 h; series mostly up to 28.7 µM", "how_it_was_run": "as §1"}, "CP194": {"tested_on": "CP194", "experiment": "qHTS profiling for inhibitors of Plasmodium falciparum proliferation (AID 504749)", "settings": "P. falciparum in erythrocytes, SYBR Green DNA, 72 h; series mostly up to 28.7 µM", "how_it_was_run": "as §1"}, "CP217": {"tested_on": "CP217", "experiment": "qHTS profiling for inhibitors of Plasmodium falciparum proliferation (AID 504749)", "settings": "P. falciparum in erythrocytes, SYBR Green DNA, 72 h; series mostly up to 28.7 µM", "how_it_was_run": "as §1"}, "CP237": {"tested_on": "CP237", "experiment": "qHTS profiling for inhibitors of Plasmodium falciparum proliferation (AID 504749)", "settings": "P. falciparum in erythrocytes, SYBR Green DNA, 72 h; series mostly up to 28.7 µM", "how_it_was_run": "as §1"}, "CP203": {"tested_on": "CP203", "experiment": "qHTS profiling for inhibitors of Plasmodium falciparum proliferation (AID 504749)", "settings": "P. falciparum in erythrocytes, SYBR Green DNA, 72 h; series mostly up to 28.7 µM", "how_it_was_run": "as §1"}, "[2]": {"settings": "at 28.7 µM (top of the series), parasite line A"}, "[3]": {"settings": "at 28.7 µM (top of the series), parasite line B"}, "[4]": {"settings": "at 12.8 µM (top of the series), parasite line A"}, "[5]": {"settings": "at 12.8 µM (top of the series), parasite line B"}}, "note": "Records with an inconclusive call do not appear. Entries that show only a call come without a potency. Values without a mark were called inactive. Activity calls are given as the source filed them. Calls come from the whole dose curve; as a rule, active = well fitted inhibition curve with a large enough effect; inconclusive = small, poorly fitted or top-dose-only effect; inactive = flat fitted curve, though single readings scatter. Potency is the fitted concentration of half-maximal effect."}
{"smiles": "CC(Cc1ccccc1)NCc1ccccc1Cl", "note": "(configuration not stated)", "values": [{"measurement": "activity, negative = inhibition", "setting": "[1]; [2]", "value": -0.799, "unit": "%"}, {"measurement": "activity, negative = inhibition", "setting": "[1]; [3]", "value": -0.104, "unit": "%"}, {"measurement": "Potency", "setting": "3D7", "value": "inactive"}, {"measurement": "Potency", "setting": "7G8", "value": "11.2 µM (active)"}, {"measurement": "Potency", "setting": "C2A", "value": "inactive"}, {"measurement": "Potency", "setting": "CP191", "value": "inactive"}, {"measurement": "Potency", "setting": "CP192", "value": "inactive"}, {"measurement": "Potency", "setting": "CP201", "value": "inactive"}, {"measurement": "Potency", "setting": "CP211", "value": "inactive"}, {"measurement": "Potency", "setting": "CP215", "value": "inactive"}]}
{"smiles": "CC(C)[N+](C)(CCC(C(N)=O)(c1ccccc1)c1ccccc1)C(C)C", "values": [{"measurement": "activity, negative = inhibition", "setting": "[1]; [4]", "value": -4.63, "unit": "%"}, {"measurement": "activity, negative = inhibition", "setting": "[1]; [5]", "value": 4.79, "unit": "%"}, {"measurement": "Potency", "setting": "3D7", "value": "inactive"}, {"measurement": "Potency", "setting": "AA1029", "value": "inactive"}, {"measurement": "Potency", "setting": "AS120", "value": "inactive"}, {"measurement": "Potency", "setting": "ATS189", "value": "inactive"}, {"measurement": "Potency", "setting": "ATS95", "value": "inactive"}, {"measurement": "Potency", "setting": "C2A", "value": "inactive"}, {"measurement": "Potency", "setting": "CP185", "value": "inactive"}, {"measurement": "Potency", "setting": "CP191", "value": "inactive"}, {"measurement": "Potency", "setting": "CP192", "value": "inactive"}, {"measurement": "Potency", "setting": "CP194", "value": "inactive"}, {"measurement": "Potency", "setting": "CP201", "value": "inactive"}, {"measurement": "Potency", "setting": "CP211", "value": "inactive"}, {"measurement": "Potency", "setting": "CP215", "value": "inactive"}, {"measurement": "Potency", "setting": "CP217", "value": "inactive"}, {"measurement": "Potency", "setting": "CP237", "value": "inactive"}]}
{"smiles": "CCNc1nc(Cl)nc(NCC)n1", "values": [{"measurement": "activity, negative = inhibition", "setting": "[1]; [2]", "value": 3.24, "unit": "%"}, {"measurement": "Potency", "setting": "3D7", "value": "inactive"}, {"measurement": "Potency", "setting": "7G8", "value": "inactive"}, {"measurement": "Potency", "setting": "AA1029", "value": "inactive"}, {"measurement": "Potency", "setting": "AS120", "value": "inactive"}, {"measurement": "Potency", "setting": "ATS189", "value": "inactive"}, {"measurement": "Potency", "setting": "ATS95", "value": "inactive"}, {"measurement": "Potency", "setting": "C2A", "value": "inactive"}, {"measurement": "Potency", "setting": "CP185", "value": "inactive"}, {"measurement": "Potency", "setting": "CP191", "value": "inactive"}, {"measurement": "Potency", "setting": "CP192", "value": "inactive"}, {"measurement": "Potency", "setting": "CP194", "value": "inactive"}, {"measurement": "Potency", "setting": "CP201", "value": "inactive"}, {"measurement": "Potency", "setting": "CP203", "value": "inactive"}, {"measurement": "Potency", "setting": "CP211", "value": "inactive"}, {"measurement": "Potency", "setting": "CP215", "value": "inactive"}, {"measurement": "Potency", "setting": "CP217", "value": "inactive"}, {"measurement": "Potency", "setting": "CP237", "value": "inactive"}]}
{"smiles": "CNC(=O)Oc1cccc2ccccc12", "values": [{"measurement": "activity, negative = inhibition", "setting": "[1]; [2]", "value": -7.78, "unit": "%"}, {"measurement": "activity, negative = inhibition", "setting": "[1]; [3]", "value": -8.17, "unit": "%"}, {"measurement": "Potency", "setting": "3D7", "value": "inactive"}, {"measurement": "Potency", "setting": "AA1029", "value": "inactive"}, {"measurement": "Potency", "setting": "AS120", "value": "inactive"}, {"measurement": "Potency", "setting": "ATS189", "value": "inactive"}, {"measurement": "Potency", "setting": "ATS95", "value": "inactive"}, {"measurement": "Potency", "setting": "C2A", "value": "inactive"}, {"measurement": "Potency", "setting": "CP185", "value": "inactive"}, {"measurement": "Potency", "setting": "CP191", "value": "inactive"}, {"measurement": "Potency", "setting": "CP192", "value": "inactive"}, {"measurement": "Potency", "setting": "CP194", "value": "inactive"}, {"measurement": "Potency", "setting": "CP201", "value": "inactive"}, {"measurement": "Potency", "setting": "CP211", "value": "inactive"}, {"measurement": "Potency", "setting": "CP215", "value": "inactive"}, {"measurement": "Potency", "setting": "CP217", "value": "inactive"}, {"measurement": "Potency", "setting": "CP237", "value": "inactive"}]}
{"smiles": "COc1ccc(CN2CCNCC2)c(OC)c1OC", "values": [{"measurement": "activity, negative = inhibition", "setting": "[1]; [4]", "value": 8.69, "unit": "%"}, {"measurement": "activity, negative = inhibition", "setting": "[1]; [5]", "value": 4.48, "unit": "%"}, {"measurement": "Potency", "setting": "3D7", "value": "inactive"}, {"measurement": "Potency", "setting": "7G8", "value": "inactive"}, {"measurement": "Potency", "setting": "AA1029", "value": "inactive"}, {"measurement": "Potency", "setting": "AS120", "value": "inactive"}, {"measurement": "Potency", "setting": "ATS189", "value": "inactive"}, {"measurement": "Potency", "setting": "ATS95", "value": "inactive"}, {"measurement": "Potency", "setting": "C2A", "value": "inactive"}, {"measurement": "Potency", "setting": "CP185", "value": "inactive"}, {"measurement": "Potency", "setting": "CP191", "value": "inactive"}, {"measurement": "Potency", "setting": "CP192", "value": "inactive"}, {"measurement": "Potency", "setting": "CP217", "value": "inactive"}, {"measurement": "Potency", "setting": "CP237", "value": "inactive"}]}
{"smiles": "CN1CCc2cc(Cl)c(O)cc2[C@H]2c3ccccc3CC[C@@H]21", "values": [{"measurement": "activity, negative = inhibition", "setting": "[1]; [3]", "value": -29.7, "unit": "%"}, {"measurement": "Potency", "setting": "7G8", "value": "11.2 µM (active)"}, {"measurement": "Potency", "setting": "C2A", "value": "inactive"}, {"measurement": "Potency", "setting": "CP192", "value": "inactive"}, {"measurement": "Potency", "setting": "CP201", "value": "inactive"}, {"measurement": "Potency", "setting": "CP237", "value": "5.62 µM (active)"}]}
{"smiles": "CC[C@]1(O)CC[C@H]2[C@@H]3CCC4=CCCC[C@@H]4[C@H]3CC[C@@]21C", "values": [{"measurement": "Potency", "setting": "3D7", "value": "inactive"}, {"measurement": "Potency", "setting": "7G8", "value": "7.94 µM (active)"}, {"measurement": "Potency", "setting": "C2A", "value": "0.891 µM (active)"}, {"measurement": "Potency", "setting": "CP192", "value": "inactive"}, {"measurement": "Potency", "setting": "CP194", "value": "inactive"}, {"measurement": "Potency", "setting": "CP201", "value": "inactive"}, {"measurement": "Potency", "setting": "CP203", "value": "inactive"}, {"measurement": "Potency", "setting": "CP211", "value": "inactive"}, {"measurement": "Potency", "setting": "CP215", "value": "inactive"}, {"measurement": "Potency", "setting": "CP237", "value": "inactive"}]}
